According to the supplement of paper PMC7765376:
Whole data set: some 1,500 compounds, median “Excess HSA synergy score (sum over dose matrix of excess over highest single agent)” near 43, cut for the lowest 2% near -900. Only a selection was taken, and the lowest values are over-represented in it overall.

Test system: PEO-1
Assay: Excess HSA synergy score (sum over dose matrix of excess over highest single agent) (score (summed % response)); higher = less synergy / more antagonism (negative = synergy)
Details: 72 h; read-out: viability/apoptosis luminescence (CellTiter-Glo or Caspase3-Glo / not stated per table); matrix design: 6x6, 5-fold dilutions (primary screen)

Row | SMILES | Excess HSA synergy score
1 | CC(C)c1cc(C(C)C)c(CC(=O)NS(=O)(=O)Oc2c(C(C)C)cccc2C(C)C)c(C(C)C)c1 [Avasimibe] + CC[C@H](NC(=O)[C@H](C)NC)C(=O)N1C[C@@H](O)C[C@H]1Cc1c(-c2[nH]c3cc(F)ccc3c2C[C@@H]2C[C@H](O)CN2C(=O)[C@H](CC)NC(=O)[C@H](C)NC)[nH]c2cc(F)ccc12 [Birinapant] | 95.2
2 | O=C(CO)N1CCC(c2n[nH]c(-c3ccc(Cl)cc3)c2-c2ccncn2)CC1 + CC[C@H](NC(=O)[C@H](C)NC)C(=O)N1C[C@@H](O)C[C@H]1Cc1c(-c2[nH]c3cc(F)ccc3c2C[C@@H]2C[C@H](O)CN2C(=O)[C@H](CC)NC(=O)[C@H](C)NC)[nH]c2cc(F)ccc12 [Birinapant] | 244
3 | C[C@@H]1CN(Cc2ccc(F)cc2)[C@@H](C)CN1C(=O)c1cc2c(C(=O)C(=O)N(C)C)cn(C)c2cc1Cl [Talmapimod] + CC[C@H](NC(=O)[C@H](C)NC)C(=O)N1C[C@@H](O)C[C@H]1Cc1c(-c2[nH]c3cc(F)ccc3c2C[C@@H]2C[C@H](O)CN2C(=O)[C@H](CC)NC(=O)[C@H](C)NC)[nH]c2cc(F)ccc12 [Birinapant] | 190
4 | OCCC#Cc1nc(-c2ccc(F)cc2)c(-c2ccncc2)n1CCCc1ccccc1 + CC[C@H](NC(=O)[C@H](C)NC)C(=O)N1C[C@@H](O)C[C@H]1Cc1c(-c2[nH]c3cc(F)ccc3c2C[C@@H]2C[C@H](O)CN2C(=O)[C@H](CC)NC(=O)[C@H](C)NC)[nH]c2cc(F)ccc12 [Birinapant] | 286
5 | CC(C)(OCc1nn(Cc2ccccc2)c2ccccc12)C(=O)O [Bindarit] + CC[C@H](NC(=O)[C@H](C)NC)C(=O)N1C[C@@H](O)C[C@H]1Cc1c(-c2[nH]c3cc(F)ccc3c2C[C@@H]2C[C@H](O)CN2C(=O)[C@H](CC)NC(=O)[C@H](C)NC)[nH]c2cc(F)ccc12 [Birinapant] | -236
6 | COc1cc2c(cc1Cc1cccc(Cl)c1F)c(=O)c(C(=O)O)cn2[C@H](CO)C(C)C [Elvitegravir] + CC[C@H](NC(=O)[C@H](C)NC)C(=O)N1C[C@@H](O)C[C@H]1Cc1c(-c2[nH]c3cc(F)ccc3c2C[C@@H]2C[C@H](O)CN2C(=O)[C@H](CC)NC(=O)[C@H](C)NC)[nH]c2cc(F)ccc12 [Birinapant] | 326
7 | CC(=O)NCCC(=O)N[C@@H](CCC(N)=O)C(=O)N[C@@H](CO)C(=O)N[C@@H](CCC(N)=O)C(=O)N[C@@H](CCC(N)=O)C(=O)N[C@H](C(=O)N[C@@H](Cc1ccccc1)C(=O)N[C@]1(C)CCCCCC/C=C\CCC[C@@](C)(C(=O)N[C@@H](CCC(N)=O)C(=O)N[C@@H](CC(N)=O)C(N)=O)NC(=O)[C@H](CC(C)C)NC(=O)[C@H](CC(C)C)NC(=O)[C@@H](CCCNC(=N)N)NC(=O)[C@H](Cc2c[nH]c3ccccc23)NC(=O)[C@H](CC(C)C)NC(=O)[C@H](CC(N)=O)NC1=O)[C@H](C)O + CC[C@H](NC(=O)[C@H](C)NC)C(=O)N1C[C@@H](O)C[C@H]1Cc1c(-c2[nH]c3cc(F)ccc3c2C[C@@H]2C[C@H](O)CN2C(=O)[C@H](CC)NC(=O)[C@H](C)NC)[nH]c2cc(F)ccc12 [Birinapant] | 168
8 | CCN1CCN(c2ccc(Nc3cc(N(C)C(=O)Nc4c(Cl)c(OC)cc(OC)c4Cl)ncn3)cc2)CC1 [Infigratinib] + CC[C@H](NC(=O)[C@H](C)NC)C(=O)N1C[C@@H](O)C[C@H]1Cc1c(-c2[nH]c3cc(F)ccc3c2C[C@@H]2C[C@H](O)CN2C(=O)[C@H](CC)NC(=O)[C@H](C)NC)[nH]c2cc(F)ccc12 [Birinapant] | -48.8
9 | CCNC(=O)Nc1ccc(-c2nc3c(c(N4CCOC[C@@H]4C)n2)CCN(C2COC2)C3)cc1 + CC[C@H](NC(=O)[C@H](C)NC)C(=O)N1C[C@@H](O)C[C@H]1Cc1c(-c2[nH]c3cc(F)ccc3c2C[C@@H]2C[C@H](O)CN2C(=O)[C@H](CC)NC(=O)[C@H](C)NC)[nH]c2cc(F)ccc12 [Birinapant] | -44.2
10 | Cc1ccc(/C=N/NC(=O)c2ccccc2Oc2ccccc2)o1 + CC[C@H](NC(=O)[C@H](C)NC)C(=O)N1C[C@@H](O)C[C@H]1Cc1c(-c2[nH]c3cc(F)ccc3c2C[C@@H]2C[C@H](O)CN2C(=O)[C@H](CC)NC(=O)[C@H](C)NC)[nH]c2cc(F)ccc12 [Birinapant] | 277
11 | CC(=O)C1=C(O)C=C2Oc3c(C(C)=O)c(O)c(C)c(O)c3C2(C)C1=O (single isomer, unassigned; (+)) [(+)-Usniacin] + CC[C@H](NC(=O)[C@H](C)NC)C(=O)N1C[C@@H](O)C[C@H]1Cc1c(-c2[nH]c3cc(F)ccc3c2C[C@@H]2C[C@H](O)CN2C(=O)[C@H](CC)NC(=O)[C@H](C)NC)[nH]c2cc(F)ccc12 [Birinapant] | -123
12 | CN1CCN(c2nc(C3=C(c4c[nH]c5ccccc45)C(=O)NC3=O)c3ccccc3n2)CC1 [Sotrastaurin] + CC[C@H](NC(=O)[C@H](C)NC)C(=O)N1C[C@@H](O)C[C@H]1Cc1c(-c2[nH]c3cc(F)ccc3c2C[C@@H]2C[C@H](O)CN2C(=O)[C@H](CC)NC(=O)[C@H](C)NC)[nH]c2cc(F)ccc12 [Birinapant] | 84.5
13 | Cc1ccc(CN2CCNCC2)cc1NC(=O)CNc1ccc(F)c(F)c1 + CC[C@H](NC(=O)[C@H](C)NC)C(=O)N1C[C@@H](O)C[C@H]1Cc1c(-c2[nH]c3cc(F)ccc3c2C[C@@H]2C[C@H](O)CN2C(=O)[C@H](CC)NC(=O)[C@H](C)NC)[nH]c2cc(F)ccc12 [Birinapant] | 191
14 | c1ccc2c(-c3cnn4cc(-c5ccc(N6CCNCC6)cc5)cnc34)ccnc2c1 + CC[C@H](NC(=O)[C@H](C)NC)C(=O)N1C[C@@H](O)C[C@H]1Cc1c(-c2[nH]c3cc(F)ccc3c2C[C@@H]2C[C@H](O)CN2C(=O)[C@H](CC)NC(=O)[C@H](C)NC)[nH]c2cc(F)ccc12 [Birinapant] | -53.9
15 | COc1ccc(/C=C\c2cc(OC)c(OC)c(OC)c2)cc1NC(=O)[C@@H](N)CO [Ombrabulin] + CC[C@H](NC(=O)[C@H](C)NC)C(=O)N1C[C@@H](O)C[C@H]1Cc1c(-c2[nH]c3cc(F)ccc3c2C[C@@H]2C[C@H](O)CN2C(=O)[C@H](CC)NC(=O)[C@H](C)NC)[nH]c2cc(F)ccc12 [Birinapant] | -98.3
